Reference: the supplement of paper PMC11417369
Over roughly 25,000 sequences, “ln(normalized median fluorescence intensity)” has its median near 6.7; the highest 2% begin near 10. The sample as a whole holds a higher share of the highest values than the screen did.

Tested on: PfHDP1 homeodomain (GST-tagged)
Test: gcPBM binding intensity (ln(normalized median fluorescence intensity)); higher = stronger DNA binding
Summary of the method: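 Binding of GST-tagged P. falciparum DNA-binding domains, expressed in E. coli and used at about 25 μg on average, was carried out for 1 h in 1× PBS containing 1% milk, 0.2 mg/ml BSA, 0.5% salmon testes DNA and 0.03% Triton X-100. The target was an Agilent 4 × 180k array of primer-extended double-stranded 36-bp intergenic genomic probes plus negative controls, read with Alexa488 anti-GST antibody at 488 nm. Binding intensity is the highest Masliner-normalised natural-log median intensity across replicate spots of either probe orientation.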

Sequence	gcPBM binding intensity (ln)
TTTTATGTTCTTAATGCACACTTATAAGTATCTTAT [CACACA_site4895]	10.6
ATCGCGAAGTAGCATTCACACACAGCAAAATATATA [CACACA_site9162]	6.65
TTTGTTCTTTTTGAAGTGCACTGAAATATAACAAAA	10.9
CTTGTCATTTTGCACACACACATGTATAGGTTATTA [CACACA_site7431]	10.9
GGTGCACCCATATACACACACAAATACAATGATAAA [CACACA_site1132]	10.2
AATATATCTTATTTAACACACACAAAGAAAATAGAA [CACACA_site9242]	7.34
GATAGACACGTGCACACATGCAATACTTTATTCAGT [TGCATGCA_site778]	10
TATTTTTCCCTATGCACACACACCGTATATATAATA [CACACA_site4758]	10.1
GTTAAAATTGGGGACGCATGTTCCTTTCCTTTTTTT [TGCATGCA_site1002]	5.83
CATACATATATTATTGCACACATATAAAATACCCCC [CACACA_site9292]	10.4
ATTATATATATGTGCACACAAAAGATATATATATAT [CACACA_site5205]	11.1
TTTAATTATTAGTGTGCACACAACTATGAGTTTTTA [CACACA_site8997]	10.8
ACGTTAGGCTTATTTGCACACTTGTATTATAATTTT [CACACA_site1317]	10.3
AAGTATGTATCACAAAGTACTTAAGCATATATTTAA [XGTACX_site4121]	6.57
TCCCTTAATTTTGTGTGTACATATAATATATTTTTA [XGTACX_site2789]	6.76
AAATAATATAAATACACACACACATATATAAATACA [CACACA_site4465]	7.06
ATTTTATTTTTGTGCACACTGATAAATTGAAAAGAG [CACACA_site2948]	11.1
TTATATTTTAAGAAATGTACATGATATAATTATCAA [XGTACX_site8693]	6.39
GTGCATATATGATATACACACAATATAATAGTATGT [CACACA_site2460]	7.18
CTCTTGTCATTTTGCACACACACATGGATAGGTTAT [CACACA_site5655]	10.8
CTTAAATTTTTAAATACACACATACACCCATACACA [CACACA_site4461]	7.25
TATAAAAATGTGTATGTACACACTTTATTTTTAATA [CACACA_site2532]	6.38
TGCATATTACTTTTTCACATAAAAATGATCCGATTA [GTGCAC_negctrl_site526]	6.49

Sequence	gcPBM binding intensity (ln)
TTTATTTATTTAATTACACACGAACATATAACCATT [CACACA_site7952]	6.8
ATGTGCAAATATTAAAGTACTAAATTTTATTATTTT [XGTACX_site7306]	11.3
TAGGTACATAAATTGGTGCAAAGTGTACATATATAT	10.8
ATATATATTAAAAATAGTACATATAATAAAAATCAT [XGTACX_site4265]	6.57
TAAGTGCATGAGATATGTACATATATAAAATATATA [XGTACX_site3294]	9.2
GTATTATATTTCAACTGTACGTAAAACTATTAAAAT [XGTACX_site3679]	6.55
ATATATATATATTGCACACACAATTATTATTATTAT [CACACA_site2299]	10.6
AATATAAATAAAAACACACACACACCGATATATATA [CACACA_site5283]	7.05
GATTCATCTAAACACCGTACATATTATATATATATA [XGTACX_site6030]	8.65
GTATAATTATGTGCACGTACATATTTTATTATATAT [XGTACX_site8586]	10.9
TTTGTTATTTTTTATTGTACTTTTTTTCTTTCATAA [XGTACX_site4302]	7.03
AAATATAAAGTGCACACACACAAAAAAAGAAAAAAA [CACACA_site6452]	8.92
TTTAGTTTTTATATAGCACACATATTGTGATTATGT [CACACA_site8316]	6.82
TTTAATAATTATTAAAGTACAAAATAAATATTGAAT [XGTACX_site7538]	6.7
GATTAATTTAAAAAATGTACATTTTATTGTATAACC [XGTACX_site5539]	6.55
AGACCTTTAATTTGTGTGCACATAATTAGTGTACAT [GTGCAC_site9434]	10.7
ATATTTTATTATATAGGTACACATAATTTCATGTAA [XGTACX_site415]	6.34
ACATAAGATGAAAAATGTACATTCAAAAAATGAAAT [XGTACX_site3227]	6.52
TTTTTTTTTTTTTGCACACACCATATTTATAGAAAT [CACACA_site5772]	9.04
AAGATTAAACATTGCACACAAAAACATATTTTCTAT [CACACA_site530]	9.7
ATATATAGAATGTGTACACACATATGTATTTATATA [CACACA_site810]	6.7
AGACACGTATACGATGCACACGTATGCTTTATATAT [CACACA_site9363]	8.32
TTTTTTTTTTTTTTTGTGCACAATATAATTTTTAAT [GTGCAC_site9747]	10.8
